Experimental data from PubChem BioAssay (NCI).
The panel holds about 79,000 compounds, 15% with a hit somewhere; the sample as a whole holds those more often. Values without a mark were called inactive. No stated cut-off is given here; in the data, active means growth inhibition above about 70%; inactive means the rest. Where a SMILES comes first, the peptide text is derived from it. The star is where a group is joined. Cbz = O=C(OCc1ccccc1)*

test: NCI Yeast Anticancer Drug Screen. Data for the bub3 strain (AID 167); conditions: S. cerevisiae bub3 mutant strain, at 50.0 µM, hits give high values
Description: Growth inhibition of yeast strains with defined genetic alterations is measured as a screen for potential anti-cancer activity. Selected strains with alterations in DNA damage repair or cell cycle control were exposed to compounds and growth inhibition was measured relative to vehicle treated controls. The strain used in this assay is bub3

Row | SMILES | growth inhibition
1 | CC(=O)Nc1ccc(S(=O)(=O)SC(F)(F)F)cc1 | 8.85%
2 | Cc1cc2c(c(N)c1C)C(=O)c1ccccc1C2=O | 26.2%
3 | O=[N+]([O-])c1ccc(/C(=N/Nc2ccccc2)c2ccc(Cl)cc2)cc1 | 9.8%
4 | CCCCNc1c(C(=O)N2CCCCC2)cnc2c1cnn2CC | 46.8%
5 | O=C(Nc1ccccn1)c1ccc([N+](=O)[O-])cc1 | -1.8%
6 | CC(=O)Oc1ccccc1Cl | 19.1%
7 | CCOC(=O)c1n[nH]c(C)c1C/C(=N/O)c1ccccc1 | -14.9%
8 | O=C(O)c1ccc(O)cc1 | 1.7%
9 | O=C(O)CCC(C(=O)O)N(Cc1ccccc1)Cc1ccccc1 (stereo not given) | 7.75%
10 | O=C(O)c1ccccc1C(=O)c1ccc(Br)cc1 | -3.45%
11 | c1ccc(C(N2CCNCC2)N2CCNCC2)cc1 | -9.3%
12 | Cc1ccc(S(=O)(=O)NCCN)cc1 | -6.4%
13 | CCn1c(=O)c2[nH]c(Cl)nc2n(CC(C)Cl)c1=O (stereo not given) | 5.35%
14 | CCCOC(=O)O[C@H]1CC[C@@]2(C)C(=CC[C@H]3[C@@H]4CC[C@H]([C@H](C)CCCC(C)C)[C@@]4(C)CC[C@@H]32)C1 | -28.8%
15 | CC(CC(=O)O)C(C)C(=O)O (stereo not given) | 0.5%
16 | O=c1c2c3c(sc2nc2n1N=CN(c1ccc(Cl)cc1)C2)CCCC3 | -4.7%
17 | CC(C)(C)C1CCC2c3c([nH]c4ccccc34)C3C(=O)N(c4ccccc4[N+](=O)[O-])C(=O)C3C2C1 (stereo not given) | -15.3%
18 | CCC(=O)N1NC(=O)C(CC)(CC)C1=O | -2.3%
19 | COc1ccc2ncc(COC(=O)NC3CCCCC3)c(COC(=O)NC3CCCCC3)c2c1 | -4.25%
20 | O=C(O)CNC(=O)OCc1ccccc1 | 1.55%

Row | SMILES | growth inhibition
21 | CCCCCCCCCCCCCCCOc1cc(OC)ccc1-c1nnc(SC)s1 | -11.5%
22 | Fc1ccc(-c2nc3ccccc3[nH]2)cc1 | -4.4%
23 | O=C(C[n+]1ccccc1)NNC(=O)/C(=C/c1ccc2c(c1)OCO2)NC(=O)c1ccccc1 | -3.95%
24 | N/C(=N\c1nc(N)cc(N)n1)Nc1ccc(S(N)(=O)=O)cc1 | -5.6%
25 | CCNC(=S)OC1CCC2(C)C(=CCC3C2CCC2(C)C(C(C)CCC(CC)C(C)C)CCC32)C1 (stereo not given) | -1.55%
26 | O=C(O)C(CO)NC(=O)C1CCCN1C(=O)OCc1ccccc1 (stereo not drawn) (Cbz-Pro-Ser-OH; configuration not given here) | -4.75%
27 | BrCCCOc1ccccc1 | -2.4%
28 | c1ccc(-c2cc3nc4ccccc4nc3o2)cc1 | 2.15%
29 | OCC1CCCCCCCCCC1 | 20.1%
30 | CCN(CC)C(=O)c1cccc2c1OCO2 | 1.4%
31 | COc1ccc2nc3cc([N+](=O)[O-])ccc3c(Nc3ccc(S(=O)(=O)N=C(N)N)cc3)c2c1 | 38.8%
32 | O=C(NCCCCCCNC(=O)Nc1cccc2ccccc12)Nc1cccc2ccccc12 | -2.3%
33 | Clc1ccccc1C(N1CCCCC1)N1CCCCC1 | 28%
34 | COC1=CC(=O)N(C)C(O)C1(C#N)OC1OC(CO)C(O)C(O)C1O (stereo not given) | -17.9%
35 | CCOC(=O)NC(=O)c1cn(C2OC(CO)C(O)C2O)c(=O)[nH]c1=O (stereo not given) | 28.6%
36 | CC(=O)N1C(NN(C)C)CCN1c1ccccc1 (stereo not given) | -22.5%
37 | C=C1CC[N+]2(CCCCCC)CCCC12 (stereo not given) | 25.4%
38 | N#Cc1nc(-c2ccco2)oc1N | -10.2%
39 | CCOC(=O)Oc1ccc(C(=O)NCCC(C)C)cc1OCC | 25.8%
40 | C/C=C/C=C/c1nc(C#N)c(N)o1 | 15.3%
